The list is not random: actives were taken first. Their share in the collection is about 2.3%.
M1 ag parental = M1 agonist counterscreen hit in parental CHO-K1 cells; Fluo-8 calcium fluorescence; scaled to maximal ATP response, vehicle zero; activation, % at 3 µM; hit rate 0.48% among 360,000; in the data active means activation above about 15%;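 further: untransfected CHO-K1 host cells lacking M1 receptor as counterscreen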
M1 ag = agonists of human M1 muscarinic receptor; activation, % at 3 µM; P11229; CHO-K1 hM1, Fluo-8 calcium fluorescence, agonist mode; 0% DMSO, 100% acetylcholine EC100; hit rate 0.33% among 360,000;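 active means activation above the run's mean compound activation plus 3 SD, cut at about 16% in these data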;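 further: peak over basal fluorescence ratio within a 140 s kinetic read after compound addition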
Target sequence (P11229 whole entry, looked up): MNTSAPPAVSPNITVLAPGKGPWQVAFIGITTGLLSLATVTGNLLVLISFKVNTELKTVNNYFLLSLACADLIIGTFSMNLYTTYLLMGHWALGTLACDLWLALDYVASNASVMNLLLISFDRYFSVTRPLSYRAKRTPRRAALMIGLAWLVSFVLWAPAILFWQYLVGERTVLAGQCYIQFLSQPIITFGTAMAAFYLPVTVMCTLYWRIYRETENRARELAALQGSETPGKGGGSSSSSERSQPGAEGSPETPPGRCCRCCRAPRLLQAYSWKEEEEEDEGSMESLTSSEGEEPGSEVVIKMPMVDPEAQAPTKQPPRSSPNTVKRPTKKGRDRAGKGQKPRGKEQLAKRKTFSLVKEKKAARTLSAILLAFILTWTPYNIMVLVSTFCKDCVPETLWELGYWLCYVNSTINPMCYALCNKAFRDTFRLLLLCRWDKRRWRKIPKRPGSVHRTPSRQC
CHO-K1 Ca antag = counter-screen for M1 antagonists: effect in parental CHO-K1 cells; ATP-induced calcium, Fluo-8 fluorescence; inhibition, % at 3 µM; hit rate 0.6% among 360,000; AID 602250;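 active means inhibition above a per-plate cutoff, the plate's mean sample inhibition plus 3 SD, cut at about 24% in these data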;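 further: 0% = DMSO plus EC80 ATP and 100% = DMSO alone without ATP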
M1 antag = blocks human M1 muscarinic receptor; CHO-K1 hM1, Fluo-8 calcium fluorescence, ACh EC80 antagonist; inhibition, % at 3 µM; hit rate 1.3% among 360,000;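 active means percent inhibition above its own plate's cutoff, namely the mean of that plate's compound wells plus 3 SD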;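 further: peak over basal fluorescence ratio during 140 s after agonist addition; 0% = ACh EC80 plus DMSO and 100% = DMSO alone without agonist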
M1 PAM = human CHRM1 positive allosteric modulation; hit rate 0.088% among 360,000; CHO-K1 hM1, Fluo-8 calcium fluorescence, ACh EC20; 0% = ACh EC20, 100% = maximal ACh; activation, % at 3 µM; P11229; in the data active means activation above about 19%, passing the limit was not always enough
CHO-K1 Ca PAM = nonselective activator or artifact in parental CHO-K1 calcium assay; ATP EC20, Fluo-8 calcium fluorescence; 0% at ATP EC20, 100% at ATP max; activation, % at 3 µM; hit rate 0.02% among 360,000; AID 602247;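 active means activation above the run cutoff, the mean activation of all test compounds plus 3 SD, cut at about 40% in these data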;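 further: peak over basal fluorescence ratio in a 140 s read after ATP addition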
* = called active by the depositor.

`O=C(Nc1ccc(OC(F)(F)F)cc1)N1CCc2nc(NCc3cccc(Oc4ccccc4)c3)ncc2C1` gave M1 ag parental 10, M1 ag 0, CHO-K1 Ca antag 17, M1 antag 43*, M1 PAM -26 and CHO-K1 Ca PAM -10.
`O=c1c2cc(C(F)(F)F)ccc2sn1-c1ccccc1` gave M1 ag parental 5, M1 ag 16*, CHO-K1 Ca antag -3, M1 antag 0, M1 PAM -3 and CHO-K1 Ca PAM 11.
`Cc1cc(C)c(C)c(S(=O)(=O)N2CCC(C(=O)Nc3ccncc3)CC2)c1C` gave M1 ag parental 2, M1 ag -2, CHO-K1 Ca antag 0, M1 antag 6, M1 PAM -2 and CHO-K1 Ca PAM -8.
For Cc1cc(C)cc(NC(=O)c2ccc(CSc3nnc(C)s3)cc2)c1 the results were M1 ag parental 4, M1 ag 0, CHO-K1 Ca antag 16, M1 antag 36*, M1 PAM -12 and CHO-K1 Ca PAM -4.
`O=C(Nc1cccc(-c2nc3ccccc3[nH]2)c1)c1cccc(NC(=O)c2ccco2)c1` gave M1 ag parental 8, M1 ag -3, CHO-K1 Ca antag -31, M1 antag 37*, M1 PAM -14 and CHO-K1 Ca PAM 8.
COC(=O)C(NC(=O)c1ccccc1Cl)(Nc1ncc(S(=O)(=O)c2ccc([N+](=O)[O-])cc2)s1)C(F)(F)F (stereo unspecified) was read as M1 ag parental 10, M1 ag 22*, CHO-K1 Ca antag 2, M1 antag 10, M1 PAM 2 and CHO-K1 Ca PAM 18.
For O=C(COc1ccccc1)N[C@@H]1c2ccccc2CC[C@@H]1O the results were M1 ag parental 0, M1 ag -2, CHO-K1 Ca antag -13, M1 antag -3, M1 PAM -2 and CHO-K1 Ca PAM 12.
For Cc1ccccc1C(=O)NNC(=O)c1ccc(Br)cc1 the results were M1 ag parental 0, M1 ag 0, CHO-K1 Ca antag 22, M1 antag 6, M1 PAM 7 and CHO-K1 Ca PAM -11.
Screening CC1=NNC(=O)/C1=C\c1cn(-c2ccccc2)nc1-c1ccccc1 returned M1 ag parental 3, M1 ag 1, CHO-K1 Ca antag 19, M1 antag 33*, M1 PAM -8 and CHO-K1 Ca PAM 5.
COc1ccc(NC(=O)CSc2ncccc2C(=O)OC(C)C)cc1OC was read as M1 ag parental 9, M1 ag -1, CHO-K1 Ca antag 27*, M1 antag 15, M1 PAM -7 and CHO-K1 Ca PAM -9.
CC(C)[C@@H]1Cc2[nH]n(C)c(=O)c2[C@H](c2ccc(Cl)cc2)O1 was read as M1 ag parental 1, CHO-K1 Ca antag 3 and CHO-K1 Ca PAM 12.
For CCN1CCN(CCCN(Cc2ccco2)C(=S)Nc2cccc(Cl)c2C)CC1 the results were M1 ag parental 0, M1 ag -8, CHO-K1 Ca antag 0, M1 antag 18, M1 PAM -11 and CHO-K1 Ca PAM -6.
Screening Nc1nc(N)c2cc([N+](=O)[O-])ccc2n1 returned M1 ag parental 1, M1 ag 1, CHO-K1 Ca antag -21, M1 antag -12, M1 PAM 5 and CHO-K1 Ca PAM 22.
`N#C/C(=C\c1coc2ccc(O)cc2c1=O)C(=O)Nc1nc2ccccc2s1` gave M1 ag parental 58*, M1 ag 62*, CHO-K1 Ca antag 40*, M1 antag 21, M1 PAM -13 and CHO-K1 Ca PAM -19.
COc1ccc(S(N)(=O)=O)cc1C(=O)OCCCOc1ccc(F)cc1 was read as M1 ag parental 18*, M1 ag -2, CHO-K1 Ca antag 11, M1 antag -1, M1 PAM 3 and CHO-K1 Ca PAM 2.
Screening C[C@H](CO)N1C[C@H](C)[C@H](CN(C)S(=O)(=O)c2ccc(Cl)cc2)OCc2cnnn2CCCC1=O returned M1 ag parental 1, M1 ag -4, CHO-K1 Ca antag 13, M1 antag -15, M1 PAM 9 and CHO-K1 Ca PAM 7.
For c1ccc2c(CCNc3ncnc4nc[nH]c34)cccc2c1 the results were M1 ag parental 11, M1 ag 7, CHO-K1 Ca antag 24, M1 antag 54*, M1 PAM -20 and CHO-K1 Ca PAM -2.
For COc1ccc(C2(c3ccc(OC)cc3)NC(=O)N(CC(=O)Nc3ccccc3)C2=O)cc1 the results were M1 ag parental 15*, M1 ag 1, CHO-K1 Ca antag -6, M1 antag 3, M1 PAM 3 and CHO-K1 Ca PAM 14.
`Cc1ccc(S(=O)(=O)c2nnn3c2nc(NCCCN2CCCC2=O)c2ccccc23)cc1C` gave M1 ag parental 2, M1 ag -5, CHO-K1 Ca antag -2, M1 antag 13, M1 PAM -6 and CHO-K1 Ca PAM -18.
CC(=O)c1ccc2c(c1)N(CCCN(C)C)c1ccccc1S2 was read as M1 ag parental 1, M1 ag -7, CHO-K1 Ca antag 3, M1 antag 95*, M1 PAM -25 and CHO-K1 Ca PAM 2.
Screening Cc1ccc(-n2ncc3c(=O)n(CC(=O)N4CCN(c5ccccc5)CC4)cnc32)cc1C returned M1 ag parental 1, M1 ag -3, CHO-K1 Ca antag -4, M1 antag -4, M1 PAM 8 and CHO-K1 Ca PAM 13.
`COc1ccc(-c2cc(C(=O)N3CCN(c4ccccc4F)CC3)c3ccccc3n2)c(OC)c1` gave M1 ag parental 6, M1 ag 0, CHO-K1 Ca antag 8, M1 antag 29*, M1 PAM -9 and CHO-K1 Ca PAM -7.
Screening CN1c2ccccc2Oc2nnc(Cl)cc21 returned M1 ag parental -1, M1 ag -8, CHO-K1 Ca antag 27*, M1 antag 7, M1 PAM -5 and CHO-K1 Ca PAM -16.
For O=C(C(Cc1ccccc1)N1C(=O)c2ccccc2C1=O)N1CCc2ccccc21 (stereo unspecified) the results were M1 ag parental 0, M1 ag -1, CHO-K1 Ca antag 26*, M1 antag -12, M1 PAM 11 and CHO-K1 Ca PAM -7.
C/C(Cn1nnc2ccccc21)=N\NC(=O)c1cccc(Br)c1 was read as M1 ag parental 0, M1 ag -3, CHO-K1 Ca antag 14, M1 antag 0, M1 PAM -1 and CHO-K1 Ca PAM -6.
For COc1ccc(CCN2CC(C(=O)Nc3ccc(S(C)(=O)=O)cc3)CC2=O)cc1OC (stereo unspecified) the results were M1 ag parental 2, M1 ag 6, CHO-K1 Ca antag 6, M1 antag 15, M1 PAM 9 and CHO-K1 Ca PAM -28.
`CC1CCN(CCOc2cccc(Br)c2)CC1` gave M1 ag parental 2, M1 ag -9, CHO-K1 Ca antag -6, M1 antag 9, M1 PAM -5 and CHO-K1 Ca PAM 24.

From PubChem BioAssay
